# Laboratory results reported in PubChem BioAssay.
# Calls of active or inactive are those of the source.
# Columns and labels:
# [1] = tested on: Plasmodium falciparum Sir2 (PF13_0152, Sir2A); experiment: pfSir2 binders on small-molecule microarrays, primary screen, biochemical, small-molecule microarray, 635 nm fluorescence (AID 1098); conditions: small-molecule microarray binding, fluorescence 635 nm; higher = more signal;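 also: score merges spot fluorescence intensity with its signal-to-noise ratio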
# [2] = small-molecule microarray binders of probe aDKK1, primary screen, biochemical, biotinylated probe, 635/667 nm fluorescence (AID 1099); conditions: higher = more signal;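 also: score merges 667nm spot fluorescence with signal to noise across triplicate slides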
# [3] = small-molecule microarray binders of probe aCHRDL2, primary screen, biochemical, biotinylated probe, 635/667 nm fluorescence (AID 1100); conditions: higher = more signal
# [4] = splicing luciferase reporter signal modulators, primary screen, spliceosome inhibition project, cell-based, HEK293, splice +/- reporter (AID 1101); conditions: luminescence, 24 h, higher = more signal, called active from +8 up or from −8 down;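 also: HEK293 cells carrying a splicing-competent luciferase reporter gene; test concentration not given here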
# [5] = biological target: Fibroblast growth factor 10 (Homo sapiens) (UniProt O15520); experiment: FGF10 binders on small-molecule microarrays, primary screen, biochemical, small-molecule microarray, 635 nm fluorescence (AID 1102); conditions: FGF10 binding, fluorescence 635 nm, higher = more signal
# Chain of Fibroblast growth factor 10 (Homo sapiens) (O15520 whole entry, looked up): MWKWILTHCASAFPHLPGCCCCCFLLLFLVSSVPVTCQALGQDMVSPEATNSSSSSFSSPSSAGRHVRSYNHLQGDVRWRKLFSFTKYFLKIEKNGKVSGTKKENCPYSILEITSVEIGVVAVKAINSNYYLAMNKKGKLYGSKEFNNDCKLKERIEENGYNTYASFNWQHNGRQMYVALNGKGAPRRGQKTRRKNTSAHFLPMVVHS
# [6] = tested on: glycogen synthase kinase-3 (GSK3A per assay name; protocol says GSK3B); experiment: GSK3 binders on small-molecule microarrays, primary screen, biochemical, small-molecule microarray, 635 nm fluorescence, GSK3A (AID 1103); conditions: small-molecule microarray binding, fluorescence 635 nm; higher = more signal; also: the record names both GSK3A and GSK3B
# [7] = biological target: Epidermal growth factor receptor (Homo sapiens) (UniProt P00533); experiment: EGFR binders on small-molecule microarrays, primary screen, biochemical, small-molecule microarray, 635 nm fluorescence (AID 1104); conditions: EGFR binding, higher = more signal;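 also: score merges 667 nm emission intensity with spot signal to noise over triplicate slides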
# Chain of Epidermal growth factor receptor (Homo sapiens) (P00533 whole entry, looked up): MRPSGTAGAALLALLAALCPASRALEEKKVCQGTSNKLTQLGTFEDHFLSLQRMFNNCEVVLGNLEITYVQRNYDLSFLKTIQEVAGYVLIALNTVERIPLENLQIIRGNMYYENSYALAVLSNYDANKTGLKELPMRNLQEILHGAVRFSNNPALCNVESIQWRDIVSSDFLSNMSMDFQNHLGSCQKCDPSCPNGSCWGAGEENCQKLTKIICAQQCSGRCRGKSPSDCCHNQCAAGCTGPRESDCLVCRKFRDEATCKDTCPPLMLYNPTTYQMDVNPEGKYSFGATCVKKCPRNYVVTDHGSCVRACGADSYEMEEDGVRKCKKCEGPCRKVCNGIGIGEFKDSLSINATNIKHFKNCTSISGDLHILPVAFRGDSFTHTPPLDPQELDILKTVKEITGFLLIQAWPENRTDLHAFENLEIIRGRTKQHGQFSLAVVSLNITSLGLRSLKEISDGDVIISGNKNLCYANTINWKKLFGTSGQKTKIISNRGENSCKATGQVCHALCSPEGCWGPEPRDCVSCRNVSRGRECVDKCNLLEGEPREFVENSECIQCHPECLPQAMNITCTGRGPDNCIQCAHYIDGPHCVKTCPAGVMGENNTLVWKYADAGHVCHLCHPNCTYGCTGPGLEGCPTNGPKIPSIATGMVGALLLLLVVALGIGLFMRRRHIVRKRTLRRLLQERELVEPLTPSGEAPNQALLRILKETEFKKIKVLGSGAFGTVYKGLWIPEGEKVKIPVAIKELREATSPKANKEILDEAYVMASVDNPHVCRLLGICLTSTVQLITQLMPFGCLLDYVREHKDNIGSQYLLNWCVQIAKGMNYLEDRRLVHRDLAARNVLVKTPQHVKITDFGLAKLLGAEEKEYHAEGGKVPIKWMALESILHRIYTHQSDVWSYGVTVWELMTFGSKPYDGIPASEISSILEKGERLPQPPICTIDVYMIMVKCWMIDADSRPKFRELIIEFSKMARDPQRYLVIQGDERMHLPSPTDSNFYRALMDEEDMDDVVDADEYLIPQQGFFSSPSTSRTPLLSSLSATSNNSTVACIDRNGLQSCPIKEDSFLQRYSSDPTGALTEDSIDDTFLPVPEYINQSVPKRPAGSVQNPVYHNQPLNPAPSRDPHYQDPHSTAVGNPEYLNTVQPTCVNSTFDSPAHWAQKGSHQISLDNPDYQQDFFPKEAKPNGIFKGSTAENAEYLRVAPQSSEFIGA
# [8] = biological target: Follistatin-related protein 3 (Homo sapiens) (UniProt O95633); experiment: FSTL3 binders on small-molecule microarrays, primary screen, biochemical, small-molecule microarray, 635 nm fluorescence (AID 1105); conditions: FSTL3 binding, higher = more signal;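 also: score merges emission near 667 nm and signal to noise per printed spot across three slides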
# Chain of Follistatin-related protein 3 (Homo sapiens) (O95633 whole entry, looked up): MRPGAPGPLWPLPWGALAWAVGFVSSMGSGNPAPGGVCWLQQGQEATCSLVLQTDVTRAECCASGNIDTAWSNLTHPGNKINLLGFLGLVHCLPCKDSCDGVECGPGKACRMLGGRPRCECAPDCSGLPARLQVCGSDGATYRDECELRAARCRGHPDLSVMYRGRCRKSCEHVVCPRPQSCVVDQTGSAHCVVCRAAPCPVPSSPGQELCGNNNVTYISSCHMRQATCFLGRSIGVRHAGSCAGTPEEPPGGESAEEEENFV
# [9] = biological target: Dickkopf-related protein 1 (Homo sapiens) (UniProt O94907); experiment: DKK1 binders on small-molecule microarrays, primary screen, biochemical, small-molecule microarray, 635 nm fluorescence scan (AID 1106); conditions: DKK1 binding, higher = more signal;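 also: score merges emission near 667 nm with signal to noise over three replicate slides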
# Chain of Dickkopf-related protein 1 (Homo sapiens) (O94907 whole entry, looked up): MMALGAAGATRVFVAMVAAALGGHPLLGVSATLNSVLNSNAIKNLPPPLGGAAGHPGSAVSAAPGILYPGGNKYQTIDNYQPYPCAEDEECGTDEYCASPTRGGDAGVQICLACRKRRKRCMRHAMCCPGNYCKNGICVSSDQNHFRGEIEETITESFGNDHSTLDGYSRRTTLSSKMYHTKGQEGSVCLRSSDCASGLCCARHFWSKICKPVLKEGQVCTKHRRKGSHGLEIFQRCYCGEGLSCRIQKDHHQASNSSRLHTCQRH
# [10] = tested on: Inhibin beta A chain (activin A); experiment: INHBA (activin A) binders on microarrays, primary screen, biochemical, small-molecule microarray, 635 nm fluorescence scan (AID 1107); conditions: small-molecule microarray binding, higher = more signal;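 also: mouse activin A protein probed at 4.33 µg/mL on printed slides; score merges bound-protein fluorescence near 667 nm with spot signal-to-noise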
# [11] = tested on: Human papillomavirus type 1a protein E7 (residues 44-93); experiment: HPV1a E7 fragment binders on microarrays, primary screen, biochemical, small-molecule microarray, residues 44-93, 635 nm fluorescence (AID 1108); conditions: small-molecule microarray binding, fluorescence 635 nm; higher = more signal;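 also: E7 fragment applied at 1 µg/mL in TBST for 1 h at 4 C; score combines spot fluorescence with its signal to noise ratio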
# [12] = modulators of HCV replicon luciferase signal, primary screen, HCV replication inhibitor project, Huh7 cells, luciferase reporter (AID 1109); conditions: 48 h, higher = more signal;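 also: huh7 hepatoma cells harbouring a luciferase neomycin HCV replicon reporter; luciferase luminescence as measure of HCV replicon replication; test concentration not given here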
# [13] = biological target: Left-right determination factor 2 (Homo sapiens) (UniProt O00292); experiment: LEFTY2 binders on small-molecule microarrays, primary screen, biochemical, small-molecule microarray, 635 nm fluorescence scan (AID 1110); conditions: LEFTY2 binding, higher = more signal
# Chain of Left-right determination factor 2 (Homo sapiens) (O00292 whole entry, looked up): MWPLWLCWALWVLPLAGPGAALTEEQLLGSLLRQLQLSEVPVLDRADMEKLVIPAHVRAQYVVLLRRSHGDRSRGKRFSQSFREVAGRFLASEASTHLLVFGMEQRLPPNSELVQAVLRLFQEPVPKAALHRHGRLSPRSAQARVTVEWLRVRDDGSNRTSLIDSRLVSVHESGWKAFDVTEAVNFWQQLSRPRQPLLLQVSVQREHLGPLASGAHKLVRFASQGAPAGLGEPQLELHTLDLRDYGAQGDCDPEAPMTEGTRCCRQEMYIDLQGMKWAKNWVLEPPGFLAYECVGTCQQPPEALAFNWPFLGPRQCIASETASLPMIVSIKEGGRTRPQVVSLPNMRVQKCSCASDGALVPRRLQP
# [14] = biological target: Calmodulin-1 (Homo sapiens) (UniProt P0DP23); experiment: CALM1 binders on microarrays, EGTA buffer, profiling panel, biochemical, small-molecule microarray, Cy5-labelled CALM1 (AID 1111); conditions: Cy5-CALM1 binding fluorescence, higher = more signal;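 also: labelled calmodulin applied in Tris saline Tween buffer holding calcium plus EGTA and DTT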
# [15] = biological target: Calmodulin-1 (Homo sapiens) (UniProt P0DP23); experiment: calcium-bound CALM1 binders on microarrays, profiling panel, artefact control for SMM control-protein annotation, biochemical, small-molecule microarray, Cy5-labelled CALM1, plus calcium (AID 1112); conditions: Cy5-CALM1 binding fluorescence, higher = more signal;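 also: score merges spot fluorescence with signal to noise from triplicate slides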
# [16] = small-molecule microarray binders of probe aWnt5a, primary screen, biochemical, biotinylated probe, 635/667 nm fluorescence (AID 1113); conditions: higher = more signal;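 also: score merges 667 nm fluorescence intensity with signal-to-noise per printed feature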
# [17] = small-molecule microarray binders of probe aShh, primary screen, biochemical, biotinylated probe, 635/667 nm fluorescence (AID 1114); conditions: higher = more signal;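 also: probe is biotin-labelled aShh protein from a stem cell growth factor screen; measures binding of labelled protein to compounds printed on the slide; score merges feature fluorescence at 667 nm with signal-to-noise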
# [18] = small-molecule microarray binders of probe aNog, primary screen, biochemical, biotinylated probe, 635/667 nm fluorescence (AID 1115); conditions: higher = more signal;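 also: probe is biotinylated aNog protein used at 0.15 µg/mL for 1 h at 4 C; z-score combines 667 nm fluorescence of each spot with its signal to noise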
# [19] = biological target: Torsin-1A-interacting protein 1 (Homo sapiens) (UniProt Q5JTV8); experiment: LAP1 binders from COS7 cell lysate, primary screen, small-molecule microarray, 635/667 nm fluorescence (AID 1116); conditions: COS7-hLAP1 lysate binding, 635 nm fluorescence, higher = more signal
# Chain of Torsin-1A-interacting protein 1 (Homo sapiens) (Q5JTV8 whole entry, looked up): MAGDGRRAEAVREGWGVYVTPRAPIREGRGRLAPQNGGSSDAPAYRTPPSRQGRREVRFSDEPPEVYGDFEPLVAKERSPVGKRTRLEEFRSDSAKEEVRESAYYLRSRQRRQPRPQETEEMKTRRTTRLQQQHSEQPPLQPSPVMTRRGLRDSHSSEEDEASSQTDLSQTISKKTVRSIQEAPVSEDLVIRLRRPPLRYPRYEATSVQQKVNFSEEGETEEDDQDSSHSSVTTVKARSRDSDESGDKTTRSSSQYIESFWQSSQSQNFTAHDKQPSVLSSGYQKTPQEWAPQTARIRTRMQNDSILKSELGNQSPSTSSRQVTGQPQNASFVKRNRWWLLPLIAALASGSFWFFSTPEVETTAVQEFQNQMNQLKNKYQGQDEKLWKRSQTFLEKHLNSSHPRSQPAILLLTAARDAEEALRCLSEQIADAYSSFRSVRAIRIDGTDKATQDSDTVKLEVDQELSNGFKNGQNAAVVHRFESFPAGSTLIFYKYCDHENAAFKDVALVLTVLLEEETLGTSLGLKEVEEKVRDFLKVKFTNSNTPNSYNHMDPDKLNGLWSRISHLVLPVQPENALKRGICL
# [20] = biological target: Alpha-bungarotoxin (Bungarus multicinctus) (UniProt P60615); experiment: alpha-bungarotoxin binders on microarray, profiling panel, artefact control for SMM control protein annotation, biochemical, small-molecule microarray, Alexa647 label, 635/667 nm fluorescence (AID 1117); conditions: alpha-BTX-A647 binding fluorescence, higher = more signal
# Chain of Alpha-bungarotoxin (Bungarus multicinctus) (P60615 whole entry, looked up): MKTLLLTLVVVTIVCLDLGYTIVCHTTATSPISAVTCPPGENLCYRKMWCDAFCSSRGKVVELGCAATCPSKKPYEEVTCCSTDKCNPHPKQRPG
Structure (SMILES),composite z-score [1],composite z-score [2],composite z-score [3],z-score [4],composite z-score [5],composite z-score [6],composite z-score [7],composite z-score [8],composite z-score [9],composite z-score [10],composite z-score [11],z-score [12],composite z-score [13],composite z-score [14],composite z-score [15],composite z-score [16],composite z-score [17],composite z-score [18],composite z-score [19],composite z-score [20]
CC(C)(C)OC(=O)CC[C@@]1(C(=O)NCC(O)CO)N=C(c2ccc(OCCCO)cc2)O[C@@H]1c1ccccc1CN=[N+]=[N-] (stereo not given in full),0.552,0.726,0.918,-0.0605 (inactive),0.364,0.706,-0.0699,0.335,-0.39,0.349,1.11,-0.75,-0.222,1.25,0.311,-0.124,0.108,0.72,1.64,0.833
COC(=O)[C@@]1(Cc2ccc(F)cc2)[C@H]2c3cc(C(=O)N4CCCC4)n(CCc4c[nH]c5ccccc45)c3C[C@H]2CN1C(=O)c1ccccc1,0.539,0.948,1.03,-0.593 (inactive),0.894,1.32,0.549,1.21,0.113,0.834,1.42,-1.52,0.304,1.45,1.31,0.0718,0.582,2.08,1.63,1.89
C#Cc1cc2ccccc2oc1=O,0.253,-0.265,0.256,3.33 (inactive),-0.347,-0.748,-2.35,-2.4,-1.87,-1.73,-0.455,-3.88,-2.19,-1.07,-0.451,-0.187,0.541,-0.396,-0.402,-1.65
CCCC=C(CCC)[C@@H](NC(=O)C(C)(C)C)c1ccc(C(=O)OC)cc1,-0.0973,1.13,1.06,-0.58 (inactive),-0.129,-0.107,-0.0375,0.11,-0.58,0.757,1.32,-1.01,-0.494,1.72,1.43,0.191,0.572,1.98,0.321,1.5
COc1cc(NN2C(C(O)c3ccc(N(C)C)cc3)C=CC3C(=O)N(c4ccccc4)C(=O)C32)cc(OC)c1OC (stereo not given),0.101,1.16,1.13,-0.859 (inactive),0.513,0.765,-0.038,0.455,-0.335,1.67,1.36,-0.99,0.143,0.68,0.0572,0.112,0.184,0.531,0.639,0.738
COC(=O)c1c(CC[C@@H](CO)NC(=O)N[C@@H](C)Cn2cc(-c3ccccn3)nn2)oc(C(C)=O)c1C(=O)OC,1.09,-0.18,-0.495,-1.89 (inactive),0.563,0.0696,-0.344,0.454,0.28,0.284,0.683,0.51,0.328,-0.063,-1.06,-0.0981,0.123,-0.0926,0.237,-0.715
